One assay relates to TTR (gene 7276). In words: CCTE_GLTED_hTTR_0.5uM: CCTE's human Transthyretin (hTTR) Inhibition Assay, with 0.5uM TTR, Great Lakes Toxicology and Ecology Division (GLTED) Lab (AID 2284320). The method in brief: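 Probe (ANSA) displacement from 0.5 uM human transthyretin was followed by fluorescence (ex 380, em 475) after a 2 h incubation with chemical. Activity was scored as signal loss and fitted positively relative to DMSO.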

Assay [1] in a line: CCTE_Mundy_HCI_iCellGluta_NOG_NeuriteCount: CCTE's Neurite Outgrowth Assay in iCellGluta cells for Neurite Count, Mundy Lab (AID 2284342; active means hit-call score of the fitted dose curve at least 0.9, where 1 is the maximum;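 further: chemical exposure about 48 hours starting 2 hours after plating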).
The test system of a further assay is SERPINA7 (gene 6906). The assay is described as follows: CCTE_GLTED_hTBG: CCTE's human Thyroxine-binding Globulin (TBG) Inhibition Assay, Great Lakes Toxicology and Ecology Division (GLTED) Lab (AID 2284343; active means hit-call score of the fitted dose curve at least 0.9, where 1 is the maximum;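 further: active chemicals lower fluorescence versus DMSO baseline by displacing probe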). An outline of the steps: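 Fluorescence (ex 380/em 475) reports ANSA displaced from human TBG after a 2 h incubation with test chemical, without cells. Loss of signal indicates displacement, with DMSO serving as baseline.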

Assay [2] can be described thus: Tanguay_ZF_120hpf_MO24: Oregon State University Tanguay Lab 24 Hour Post-fertilization zebrafish Assay for Mortality (AID 2284389). An outline of the steps:
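Embryo death at 24 hpf was recorded as present or absent in Tropical 5D zebrafish, dechorionated at 4 hpf and dosed statically from 6 hpf (28C, 0.64% DMSO); 5 uM trimethyltin chloride served as positive control.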

Assay [3] is described as follows: Tanguay_ZF_120hpf_DP24: Oregon State University Tanguay Lab 24 Hour Post-fertilization zebrafish Assay for Delayed Development (AID 2284390). An outline of the steps: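 Scored at 24 hpf as a binary present/absent call of delayed development by brightfield, with dead embryos not assessed. Embryos (5D wild type, chorion removed with pronase at 4 hpf) dosed statically from 6 hpf at 28 C in 0.64% DMSO.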

Assay [4] can be described thus: Tanguay_ZF_120hpf_CRAN: Oregon State University Tanguay Lab 120 Hour Post-fertilization zebrafish Assay for Craniofacial Malformation (AID 2284397). An outline of the steps: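 Scoring of craniofacial malformation as a binary endpoint was done at 120 hpf by brightfield microscopy and was not done in dead embryos. Exposure was static, starting at 6 hpf, in dechorionated wild-type embryos held singly at 28C with 0.64% DMSO final.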

Assay [5] in a line: Tanguay_ZF_120hpf_AXIS: Oregon State University Tanguay Lab 120 Hour Post-fertilization zebrafish Assay for Axial Malformation (AID 2284398). The method in brief:
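Scoring was binary (present or absent) for body-axis defects, judged by brightfield imaging at 120 hpf in surviving larvae. Exposure was static at 28C from 6 hpf in chorion-free 5D wild-type embryos, with 0.64% DMSO vehicle.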

Assay [6] is described as follows: CCTE_Deisenroth_5AR_NBTE_acceptor: CCTE's 5alpha-reductase NanoBRET Target Engagement Assay - Autofluorescence Screen, Deisenroth Lab (AID 2284321).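 Further: compound fluorescence in the acceptor channel under 460 nm excitation flags autofluorescence artifacts.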 The conditions noted are these: actives raise or lower the signal. An outline of the steps:
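Using three independent plate-reader runs, nominal 100 uM chemicals were checked for intrinsic fluorescence (ex 460 nm). DMSO defined the baseline for bidirectional fitting.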

Another assay has as its system SRD5A2 (gene 6716). The assay is described as follows: CCTE_Deisenroth_5AR_NBTE_ratio: CCTE's 5alpha-reductase NanoBRET Target Engagement Assay - Ratio, Deisenroth Lab (AID 2284322). The conditions noted are these: actives raise or lower the signal. The method in brief: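 SRD5A2-NanoLuc HEK293T; cmpd 10 nM-29.9 uM, 3 h preinc + testosterone tracer 2 h; NanoBRET ratio 650/460; bidirectional fit vs DMSO.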
In general terms: BRET reads energy transfer from a luciferase to a nearby fluorophore.

The nature of assay [7]: TAMU_PeakParms_SingleDonor1434_Asystole: Texas A&M University (TAMU) 1.5-hr Human Induced Pluripotent Stem Cell (iPSC)-derived Cardiomyocytes Calcium (Ca+2) Flux Assay for Cardiotoxicity: Asystole (quiescence of beating) (AID 2284328; active means hit-call score of the fitted dose curve at least 0.9, where 1 is the maximum). The method in brief: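 Average Ca2+-flux peak frequency (beats/s) was recorded in single-donor iPSC-derived cardiomyocytes after 90 min exposure (0.2–100 uM final, 0.5% DMSO). Asystole POD set as EC95 against DMSO, no preprocessing.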

Assay [8] deals with Brachyury (BRA) Protein Expression, Deisenroth Lab, TBXT (gene 6862). The assay is described as follows: CCTE_Deisenroth_DEVTOX-GLR_legacy_Bra: (Legacy) CCTE's DevTox GLR-Endo Assay Evaluation of Brachyury (BRA) Protein Expression, Deisenroth Lab (AID 2284329). An outline of the steps:
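Percent Bra-positive cells, scored by high-content imaging against a threshold of 5x BMAD over the undifferentiated control median, with the 0.2% DMSO median subtracted. RUES2-GLR cultures were dosed twice at 24 h intervals across a 48 h differentiation, at 1 nM–200 uM in ten steps, with n=4 replicates.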

Assay [9] is described as follows: CCTE_Deisenroth_DEVTOX-GLR_legacy_CellCount: (Legacy) Viability Assessment in CCTE's DevTox GLR-Endo Assay, Deisenroth Lab (AID 2284331). The conditions noted are these: actives raise or lower the signal. An outline of the steps:
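Human pluripotent RUES2-GLR cells differentiated 48 h with two 24-h-interval exposures, 10-point 1 nM–200 uM series, 0.2% DMSO. Fixed nuclei counted by high-content imaging (5 fields/well); bidirectional fit vs DMSO, n≥4.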

A short description of assay [10]: IUF_NPC1_cytotoxicity_72hr: Cytotoxicity Assessment at 72 hours in the Leibniz Research Institute for Environmental Medicine (IUF) Neural Progenitor Cell Proliferation Assay (NPC1) (AID 2284332; active means hit-call score of the fitted dose curve at least 0.9, where 1 is the maximum;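 further: rising LDH signal means more cytotoxicity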). The method in brief:
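LDH in supernatant, resazurin→resorufin fluorescence (RFU), 72 h exposure, no re-dosing. Cells: primary hNPC spheres, one per well, EGF+FGF medium, 37C/5% CO2, pH 7.2-7.6. Fit: positive direction vs baseline and dynamic range.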

Assay [11] has as its system SRY-box transcription factor 17 (SOX17) Protein Expression, Deisenroth Lab, SOX17 (gene 64321). In words: CCTE_Deisenroth_DEVTOX-GLR_legacy_Sox17: (Legacy) CCTE's DevTox GLR-Endo Assay Evaluation of SRY-box transcription factor 17 (SOX17) Protein Expression, Deisenroth Lab (AID 2284341). The conditions noted are these: actives raise or lower the signal. The method in brief:
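RUES2-GLR human pluripotent cells differentiated toward endoderm for 48 h, dosed twice at 24 h intervals (1 nM–200 uM, 10 points). Imaging gives % SOX17+ cells (intensity >5x BMAD above pluripotent control median); bidirectional fit versus 0.2% DMSO.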

The subject of assay [12] is SRY-box transcription factor 2 (SOX2) Protein Expression, Deisenroth Lab, SOX2 (gene 6657). The assay is described as follows: CCTE_Deisenroth_DEVTOX-GLR_legacy_Sox2: (Legacy) CCTE's DevTox GLR-Endo Assay Evaluation of SRY-box transcription factor 2 (SOX2) Protein Expression, Deisenroth Lab (AID 2284346). The method in brief: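 Percent Sox2-positive cells was scored by high-content imaging of 5 fields per well. Positivity cutoff was 5x BMAD over the directed endoderm control, and the DMSO median was subtracted. Cells were RUES2-GLR, dosed twice at 24-h intervals over 48 h of differentiation (1 nM-200 uM).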

Assay [13] is described as follows: CCTE_Mundy_HCI_iCellGluta_NOG_NeuronCount: CCTE's Neurite Outgrowth Assay in iCellGluta cells for Neuron Count, Mundy Lab (AID 2284340; active means hit-call score of the fitted dose curve at least 0.9, where 1 is the maximum;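 further: cells fixed about 48 h after compound addition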). The method in brief: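 Neuron count read by automated high-content imaging of Hoechst 33342 and betaIII-tubulin/Alexa Fluor-488 labelling in human iPSC glutamatergic neurons. Activity fitted relative to DMSO.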

Inconclusive results are not listed. Active and inactive are the calls of the source. How the source made its calls, unless noted: active means hit-call score of the fitted dose curve at least 0.9, where 1 is the maximum; inactive means score below 0.9.

As to `O=P(O)(O)CCC(F)(F)C(F)(F)C(F)(F)C(F)(F)C(F)(F)C(F)(F)C(F)(F)C(F)(F)F`, the AC50 in the assay on TTR (gene 7276) was 2.24 µM (active); in the assay with SERPINA7 (gene 6906) it was 95.6 µM (active). The call in assay [1], in assay [2], in assay [3], in [4] and in assay [5] was inactive.

As to `Cc1[nH]nc2c1N=C(c1ccccc1Cl)c1cc([N+](=O)[O-])ccc1N2`, in the assay on SERPINA7 (gene 6906), the half-maximal activity concentration (AC50) was 0.482 µM (active).

For `CCCCCCc1ccc(N)cc1`, the result in [6] was inactive. In addition, the AC50 in the assay with SRD5A2 (gene 6716) was 50 µM (active).

Consider `CCCCCCCCCC=CCC1CC(=O)OC1=O` (stereo not drawn), for which the AC50 with SERPINA7 (gene 6906) was 60.7 µM (active).

Consider `CCCCCCCCCCCC`, for which the compound was classed as inactive (in assay [6]; in the assay with SRD5A2 (gene 6716)).

Consider `O=C(CC(=O)C(F)(F)C(F)(F)C(F)(F)F)c1cccs1`, for which the AC50 in the assay on TTR (gene 7276) is 0.193 µM (active); in the assay on SERPINA7 (gene 6906), 14.1 µM (active). Also, the outcome in [1], in [2], in assay [3], in assay [4] and in assay [5] was inactive.

For `CC(=O)Nc1ccc(O)cc1`, the outcome in [7], in assay [8], in assay [9], in [10], in [11] and in [12] was inactive.

Take `O=C1OC2(c3ccccc31)c1cc(I)c(O)c(I)c1Oc1c2cc(I)c(O)c1I`: the figures for the AC50 (in [6]; in the assay on SRD5A2 (gene 6716)) were 1.79 µM (active) and 6 µM (active), respectively.

Regarding `O=C(O)CCC(F)(F)C(F)(F)C(F)(F)C(F)(F)C(F)(F)F`, the concentration at half-maximal activity (AC50) in the assay on TTR (gene 7276) was 3.12 µM (active). Moreover, the result in assay [2], in [3], in assay [4] and in assay [5] was inactive.

In the case of `CC(C)c1c(C(=O)Nc2ccccc2)c(-c2ccccc2)c(-c2ccc(F)cc2)n1CC[C@@H](O)C[C@@H](O)CC(=O)O`, the call in assay [10] was inactive. Besides, the values for the AC50 in [13] and in assay [1] were 10.1 µM (active) and 0.094 µM (active), respectively.

With `Cc1cc(Cc2cc(C)cc(C(C)(C)C)c2O)c(O)c(C(C)(C)C)c1`, the concentration at half-maximal activity (AC50) in the assay on SERPINA7 (gene 6906) was 2.6 µM (active).

In the case of `COc1cc([N+](=O)[O-])ccc1N`, in [6], the outcome was inactive. The AC50 is 50 µM (active) in the assay with SRD5A2 (gene 6716) and 37 µM (active) with SERPINA7 (gene 6906).

On to `O=C(O)C(F)(F)OC(F)(F)C(F)(F)OC(F)(F)C(F)(F)OC(F)(F)C(F)(F)C(F)(F)C(F)(F)F`, for which the AC50 with TTR (gene 7276) was 1.11 µM (active); with SERPINA7 (gene 6906), 20.8 µM (active). In addition, the compound was classed as inactive in [2], in [3], in assay [4] and in assay [5].

As to `CCCCc1oc2ccccc2c1C(=O)c1cc(I)c(OCCN(CC)CC)c(I)c1`, the outcome (in assay [6]; in the assay with SRD5A2 (gene 6716)) was inactive. Also, the AC50 in [8] is 19.8 µM (active); in [9], 18.2 µM (active); in assay [11], 20.8 µM (active); in assay [12] it was 29.9 µM (active).

Take `CCCCc1ccc2ccccc2c1S(=O)(=O)O`: the AC50 in the assay with SERPINA7 (gene 6906) was 22 µM (active).

In general, AC50 refers to the midpoint of the concentration-response curve, whichever way the signal moves.

Source of the values: PubChem BioAssay (EPA / NIEHS).
